Screening results: PubChem BioAssay, National Center for Advancing Translational Sciences (NCATS)
FLuc inh = blocks purified firefly luciferase enzyme activity. purified P. pyralis luciferase, luminescence, biochemical. Potency, µM (highest dose often 115 µM), usual class: inhibitors. P08659. 76,000 compounds, 2.5% hits; further: nearly all actives have a fitted effect of over 65% in size
Target sequence (P08659 whole entry, looked up): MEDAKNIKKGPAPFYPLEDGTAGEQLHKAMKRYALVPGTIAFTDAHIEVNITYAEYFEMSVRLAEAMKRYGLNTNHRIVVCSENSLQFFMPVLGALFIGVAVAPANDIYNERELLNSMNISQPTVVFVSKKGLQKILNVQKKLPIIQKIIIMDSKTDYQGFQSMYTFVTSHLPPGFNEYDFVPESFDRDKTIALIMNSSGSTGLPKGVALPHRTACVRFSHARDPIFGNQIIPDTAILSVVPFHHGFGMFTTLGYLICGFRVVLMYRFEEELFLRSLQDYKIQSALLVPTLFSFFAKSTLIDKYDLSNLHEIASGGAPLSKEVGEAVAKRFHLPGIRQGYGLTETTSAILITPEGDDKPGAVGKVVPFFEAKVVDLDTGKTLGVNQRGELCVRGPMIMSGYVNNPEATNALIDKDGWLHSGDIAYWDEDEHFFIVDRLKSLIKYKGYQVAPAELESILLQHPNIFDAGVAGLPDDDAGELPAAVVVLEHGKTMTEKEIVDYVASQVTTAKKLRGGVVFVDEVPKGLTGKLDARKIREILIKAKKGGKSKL
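Cell-free enzyme assay, 10nM P. pyralis luciferase, luciferin and ATP each at 10uM. Inhibition profiled over a 6-point titration, read as luminescence.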
HEK293 tox = HEK 293 cell cytotoxicity; HEK 293 viability, ATP luminescence (CellTiter-Glo), 48-72 h; Potency, µM (series often up to 115 µM), actives largely listed as inhibitors; 94,000 compounds, 6.6% hits; further: nearly all actives have a fitted effect of over 60% in size
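ATP-coupled CellTiter-Glo luminescence served as viability read-out, recorded 10 min after reagent addition at room temperature. HEK 293 cells, 250 cells/well, had been incubated with pintool-transferred compound for 48 or 72 hr at 37 degree Celsius.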
GPT2 inhibitor = inhibitors of human GPT2 alanine aminotransferase; Q8TD30; Recombinant GPT2, coupled pyruvate oxidase/HRP Amplex Red fluorescence; Potency, µM (highest dose often 57.7 µM), most hits filed as inhibitors; 100,000 compounds, 0.25% hits; AID 1671188; further: nearly all actives have a fitted effect of over 60% in size
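Fluorescence read-out: pyruvate from GPT2 turnover coupled to pyruvate oxidase, HRP and Amplex Red (0.2mM ThPP, 0.2U/mL PO and HRP, 50uM Amplex final). Substrates 250uM a-KG, 2mM L-alanine; enzyme 10ng/uL; 30 min RT.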
hNpr1 antagonist = human Npr1 receptor antagonism; P16066; HEK293 hNpr1 GloSensor cGMP, ANP-stimulated luminescence; Potency, µM (top dose mostly 46.3 µM), hits mostly inhibitors; 76,000 compounds, 1.6% hits; calls by dose curve; further: nearly all actives have a fitted effect of over 60% in size
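Compound pre-incubated 30 min at room temperature on GloSensor-loaded HEK293 cells stably carrying hNpr1 and the pGS-40F cGMP biosensor. Stimulation uses hNppA at 0.1 nM final; luminescence is taken at baseline and 20 min post-agonist.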
NIH3T3 tox = kills NIH 3T3 cells. Potency, µM (top dose mostly 96.7 µM), usual class: inhibitors. 94,000 compounds, 4.3% hits. AID 1345082. NIH 3T3 viability, CellTiter-Glo ATP luminescence, 48-72 h; further: nearly all actives have a fitted effect of over 55% in size
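Cells were seeded at 400 per well, treated with pin-transferred compound, and kept 48 or 72 hr at 37 °C before CellTiter-Glo addition and luminescence imaging of cellular ATP.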
Npr1 antag conf = confirmation of human Npr1 natriuretic peptide receptor antagonists | HEK293 hNpr1 cGMP GloSensor luminescence, ANP-stimulated | shares compounds with hNpr1 antagonist | Potency, µM (titrated, usually from 57.6 µM), actives largely listed as inhibitors | 1,400 compounds, 76% hits | AID 1347044; calls by dose curve; further: nearly all actives have a fitted effect of over 70% in size
NPR2 antag = selectivity test of Npr1 antagonists against human Npr2. shares compounds with hNpr1 antagonist. HEK293 hNpr2 GloSensor cGMP luminescence, CNP-stimulated. Potency, µM (titrated, usually from 57.6 µM), hits mostly inhibitors. 1,400 compounds, 67% hits. AID 1347046; calls by dose curve; further: nearly all actives have a fitted effect of over 70% in size
FLuc inh counter = FLuc enzyme inhibition, Npr1 counter-screen; shares compounds with hNpr1 antagonist; purified FLuc enzyme, luminescence, Km substrate; Potency, µM (doses to about 57.6 µM), hits mostly inhibitors; 1,400 compounds, 0.7% hits; AID 1347047
GloSensor ctrl = control cell line activity, Npr1 antagonist counter-screen. 1,400 compounds, 69% hits. Potency, µM (highest dose often 57.6 µM), most hits filed as inhibitors. shares compounds with hNpr1 antagonist. HEK293 GloSensor cGMP, SNP-stimulated, luminescence; calls by dose curve; further: nearly all actives have a fitted effect of over 70% in size
Of the large screens only hits and unclear results are named; the others gave an inactive call (follow-up assays come after a bar, where shown). Compounds with a hit are over-represented: about 10% of the library has one in this group of screens. Unless noted, the call rests on the fitted dose curve; in most records, active means well fitted curve in the direction sought with a large enough effect; inconclusive means small, poorly fitted or top-dose-only effect, or another doubt; inactive means no such curve, though single readings can be large; an effect the other way counts as inactive or inconclusive.

COCCCn1c(=O)c(C(=O)NCc2ccccc2Cl)nc2cccnc21	none (no result: FLuc inh, hNpr1 antagonist)
Cc1ccc(-c2ccccc2CN2CCN([S+](=O)([O-])c3cccs3)CC2)cc1Cl	HEK293 tox inconclusive (no result: FLuc inh, hNpr1 antagonist)
Fc1ccc(-c2cnc([C@@H]3COCCN3Cc3c[nH]c4ccccc34)[nH]2)c(F)c1	HEK293 tox 79.4µM, hNpr1 antagonist 25.1µM, NIH3T3 tox inconclusive | Npr1 antag conf 35.3µM | NPR2 antag 44.4µM | FLuc inh counter inactive | GloSensor ctrl 39.6µM
COc1cccc(-c2cn3cc(C(=O)NCC(F)(F)F)nc3s2)c1	HEK293 tox inconclusive, NIH3T3 tox inconclusive (no result: FLuc inh, hNpr1 antagonist)
CC(=O)NC[C@H]1Cn2cc(-c3ccccc3)nc2CO1	FLuc inh inconclusive
O=C1N(Cc2ccccc2)c2ccccc2C12CCN([S+](=O)([O-])c1cccc(C(F)(F)F)c1)C2 (stereo unspecified)	none
O=C(Nc1ccccc1Cl)N1CCC(n2cc(C3CCCC3)nn2)CC1	HEK293 tox inconclusive
CCn1c2c(c(=O)n1Cc1ccccc1)CCN(C(=O)c1ccc(Oc3ccccc3)cc1)C2	HEK293 tox inconclusive, hNpr1 antagonist 11µM, NIH3T3 tox inconclusive | Npr1 antag conf 24µM | NPR2 antag 22µM | FLuc inh counter inactive | GloSensor ctrl 19µM
CCC(=O)N1CCc2sc(C(=O)N3CCN(c4cccc(Cl)c4)CC3)cc2C1	HEK293 tox inconclusive, hNpr1 antagonist 10µM, NIH3T3 tox inconclusive | Npr1 antag conf 19µM | NPR2 antag 19µM | FLuc inh counter inactive | GloSensor ctrl 17µM
CN(Cc1cccc(C(=O)Nc2cccc(C#N)c2)c1)CC1COCCO1 (stereo unspecified)	HEK293 tox inconclusive, hNpr1 antagonist inconclusive | Npr1 antag conf inconclusive | NPR2 antag inconclusive | FLuc inh counter inactive | GloSensor ctrl inactive
O=C(NCc1ccccc1)C1CCCN1Cc1ccc(-c2cncnc2)cc1 (stereo unspecified)	HEK293 tox inconclusive (no result: FLuc inh, hNpr1 antagonist)
N#Cc1cccc(NC(=O)O[C@@H]2CO[C@H]3[C@@H]2OC[C@@H]3Nc2nccc(-c3cccc(F)c3)n2)c1	HEK293 tox 10µM, GPT2 inhibitor inconclusive, hNpr1 antagonist 11µM, NIH3T3 tox 22µM | Npr1 antag conf 19µM | NPR2 antag 19µM | FLuc inh counter inactive | GloSensor ctrl 19µM
CCc1nc(CN2CCOc3c(O)cc(-c4nc(C)cnc4C)cc3C2)no1	none
COc1ccc(C2Cn3nnc(C(=O)N4CCN(C(=O)c5ccccc5Cl)CC4)c3CO2)cc1 (stereo unspecified)	HEK293 tox inconclusive, hNpr1 antagonist inconclusive, NIH3T3 tox inconclusive
CN(C)C(=O)c1ccc(CC2CCN(C(=O)CC3CCCCC3)CC2)cc1	HEK293 tox 35.5µM, hNpr1 antagonist 11.2µM, NIH3T3 tox inconclusive | Npr1 antag conf 15.3µM | NPR2 antag 19.3µM | FLuc inh counter inactive | GloSensor ctrl 15.3µM
N#Cc1cccc(CN[C@H]2CO[C@H]3[C@@H]2OC[C@H]3OC(=O)Nc2ccc(Oc3ccccc3)cc2)c1	HEK293 tox inconclusive, hNpr1 antagonist 17.8µM, NIH3T3 tox inconclusive | Npr1 antag conf 21.7µM | NPR2 antag 21.7µM | FLuc inh counter inactive | GloSensor ctrl 19.3µM
O=C(NC1CCN(c2cc(-c3ccccc3)[nH]n2)CC1)c1cc(F)ccc1Cl	HEK293 tox inconclusive, NIH3T3 tox inconclusive
COc1ccc(C(=O)N2CCn3c(nn(-c4ccc(Cl)cc4)c3=O)C2)cc1	none (no result: FLuc inh, hNpr1 antagonist) | Npr1 antag conf inconclusive | NPR2 antag 21.7µM | FLuc inh counter inactive | GloSensor ctrl 27.3µM
O=C(c1ccc(Cl)cc1)N1CC2(CCCN(CC3CC3)C2)Cc2ccccc21 (stereo unspecified)	HEK293 tox inconclusive, NIH3T3 tox inconclusive (no result: FLuc inh, hNpr1 antagonist)
O=C1N(Cc2ccc(F)cc2)C[C@H]2CN(Cc3ccc(C(F)(F)F)cc3)CCN12	HEK293 tox inconclusive, GPT2 inhibitor inconclusive, hNpr1 antagonist 10µM, NIH3T3 tox inconclusive | Npr1 antag conf 11.1µM | NPR2 antag 15.7µM | FLuc inh counter inactive | GloSensor ctrl 8.86µM
COc1ccccc1Nc1ncc2c(n1)CN(C(=O)c1cccc(N(C)C)c1)CCN2	HEK293 tox 79µM, hNpr1 antagonist 22µM | Npr1 antag conf 31µM | NPR2 antag 35µM | FLuc inh counter inactive | GloSensor ctrl 25µM
COc1ccccc1-c1ccc(C(=O)N2CCC(NC(=O)c3ccc(C)cc3)CC2)cc1	HEK293 tox inconclusive, NIH3T3 tox inconclusive (no result: FLuc inh, hNpr1 antagonist)
CCN(CC)C(=O)N1CC(Oc2ccc(-c3nc(C)no3)cc2)C1	HEK293 tox inconclusive, hNpr1 antagonist 15.8µM, NIH3T3 tox inconclusive | Npr1 antag conf 24.3µM | NPR2 antag inconclusive | FLuc inh counter inactive | GloSensor ctrl inconclusive
COc1ccc(-c2cc3nc4c(c(=O)n3[nH]2)CN(C(=O)c2ccc(Cc3c(C)noc3C)o2)CC4)cc1	FLuc inh inconclusive
Cc1ccc(OCC(=O)N2CCC(Cc3nc(-c4ccc(F)cc4)no3)CC2)cc1	HEK293 tox inconclusive, hNpr1 antagonist 7.94µM, NIH3T3 tox inconclusive | Npr1 antag conf 10.9µM | NPR2 antag 12.2µM | FLuc inh counter inactive | GloSensor ctrl 9.68µM
Cc1ccccc1-c1cnc2[nH]cc(CC(=O)NCc3cccnc3)c2c1	HEK293 tox 79µM, hNpr1 antagonist 32µM, NIH3T3 tox inconclusive | Npr1 antag conf 31µM | NPR2 antag 28µM | FLuc inh counter inactive | GloSensor ctrl 25µM
COc1ccc(-c2cc3[nH]ccc3c(C(=O)NCc3c(C)cc(C)[nH]c3=O)n2)cc1	FLuc inh inconclusive, HEK293 tox inconclusive, hNpr1 antagonist inconclusive, NIH3T3 tox inconclusive
CC(C)(C)C(=O)N[C@H]1CO[C@H]2[C@@H]1OC[C@@H]2Nc1nccc(-c2ccc(-c3ccccc3)cc2)n1	HEK293 tox inconclusive, hNpr1 antagonist inconclusive | Npr1 antag conf 22µM | NPR2 antag inconclusive | FLuc inh counter inactive | GloSensor ctrl 22µM
COc1ccc(-c2noc(CC3CCN(C(=O)c4cc(Cl)ccc4F)CC3)n2)cc1	HEK293 tox 40µM, hNpr1 antagonist 7.1µM, NIH3T3 tox inconclusive | Npr1 antag conf 9.7µM | NPR2 antag 11µM | FLuc inh counter inactive | GloSensor ctrl 9.7µM
